# Hit rate of the full screen: of about 330,000 compounds, about 7,700 (2.3%) were called active. Not shown: some 26% with an inconclusive outcome. Many of the other results were omitted from the sample, so actives are more common in it than they were. Values without a mark were called inactive. Calls come from the whole dose curve; as a rule, active = well fitted inhibition curve with a large enough effect; inconclusive = small, poorly fitted or top-dose-only effect, or effect the other way; inactive = flat fitted curve, though single readings scatter.
# Test: qHTS screen for small molecules that inhibit ELG1-dependent DNA repair in human embryonic kidney (HEK293T) cells expressing luciferase-tagged ELG1; note: nearly all actives have a fitted effect of over 55% in size
# Details: HEK293T ELG1-luciferase reporter, luminescence, 16 h, DNA damage induced by 5-fluorouridine; series mostly up to 46.1 µM; activity change, negative = inhibition: at the top concentration
# Outline: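 DMSO vehicle served as the neutral condition. Each well held 2,000 cells given 5-fluorouridine plus compound; after 16 hr at 37 °C/5% CO2, ONE-Glo was added and luciferase measured 30 min later.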
# % is set by controls: 0 for no effect and ±100 for the full control effect; potency is the fitted concentration of half-maximal effect.
SMILES,"activity change, negative = inhibition [%]",Potency
COc1cc2c(cc1OC)CN(C(=O)c1cc(=O)c3ccccc3o1)CC2,–,8.2 µM (active)
O=C(NC1CCCC1)C(c1ccco1)N(C(=O)c1ccco1)c1ccc(F)cc1 (configuration not stated),-2.68,–
COc1cccc(NC(=O)CN(C)C(=O)c2cc(C3CC3)nn2-c2ccccc2)c1,-20.6,–
COc1ccc(CNC(=O)C(c2ccc(O)cc2)N(Cc2ccco2)C(=O)c2snc(C(N)=O)c2N)cc1 (configuration not stated),–,6.51 µM (active)
COc1ccc(CCN2C(=O)C(C)=C(C)C2=O)cc1OC,6.36,–
COc1ccc(NC(=O)CN2C(=O)C(c3ccccc3)=NC23CCCCCC3)cc1OC,–,23.1 µM (active)
Cc1cccc(C(=O)NCCCN2CCCC2=O)c1,0,–
COc1ccc(C(CNC(=O)c2ccc(NS(=O)(=O)c3ccc(F)c(C)c3)cc2)N(C)C)cc1 (configuration not stated),14.9,–
CN(CC(=O)Nc1ccc(Cl)cc1)CC(=O)Nc1cccc2ccccc12,1.03,–
CCOC(=O)N1CCN(C(=O)Cn2cnc3ccccc3c2=O)CC1,2.4,–
Cc1nc(-c2ccc(F)cc2)c(CC(=O)Nc2cccc(S(=O)(=O)N3CCOCC3)c2)s1,-9.34,–
CN(C(=O)CN1C(=O)/C(=C/c2ccc(Cl)cc2)SC1=S)C1CCS(=O)(=O)C1 (configuration not stated),5.67,–
OC(CNCCc1ccc(Cl)cc1Cl)COc1ccccc1 (configuration not stated),-0.165,–
CCOc1ccc(CCNC(=O)COC(=O)c2c(OC)cccc2OC)cc1OCC,-5.36,–
CCOc1ccc(-n2c(SCC(=O)OC)nc3sc4c(c3c2=O)CCN(C)C4)cc1,7.61,–
COc1ccc(C(C)(C)C)cc1NC(=O)CCN1C(=O)C2CCCCC2C1=O (configuration not stated),4.35,–
O=C1[C@@H](c2ccccc2)[C@@H](c2ccccc2)N1c1cccnc1,17.2,–
CN(C)CCn1c2c(c(SCC(=O)NCc3ccccc3)nc1=O)CCC2,13.9,–
COc1ccc(NC(=O)CSc2nnc(-c3cccs3)n2Cc2ccco2)cc1OC,–,20.6 µM (active)
O=C1C=C(c2cccc(Cl)c2)C[C@@H](c2ccc(F)cc2)C1,3.63,–
Cn1nccc1C(=O)N1CCCC(C(=O)c2ccc(Oc3ccccc3)cc2)C1 (configuration not stated),-11,–
CC[C@]12c3[nH]c4ccc(Cl)cc4c3CCN1C(=O)[C@@H](CC(=O)NCCCOC)C[C@@H]2C(=O)N1CCN(C(=O)c2ccco2)CC1,0.426,–
C=C(C)COc1ccc(-c2nc(N)ncc2-c2ccccc2OC)c(O)c1,-24.3,–
O=C(NNC(=O)c1cccc(S(=O)(=O)Nc2ccc(Cl)cc2)c1)c1ccc(=O)[nH]c1,1.65,–

SMILES,"activity change, negative = inhibition [%]",Potency
CCN(CC(=O)NCCc1ccccc1)S(=O)(=O)c1ccccc1,6.38,–
CCCCN1C(=O)C(C)=C(C)C1OCCc1ccc(OC)c(OC)c1 (configuration not stated),-6.77,–
CC(C(=O)Nc1ccc(O)c(C(=O)O)c1)N1C(=O)/C(=C/c2cccs2)SC1=S (configuration not stated),10.8,–
Cc1cn(COC/C=C/c2ccccc2)c(=O)[nH]c1=O,9.83,–
COc1ccc2c(CC(=O)NNC(=O)c3ccccc3F)coc2c1,-10.1,–
Cn1cc(/C=C/c2nc3ccccc3c(=O)n2-c2cccc([N+](=O)[O-])c2)c2ccccc21,5.73,–
COc1cc(OC)cc(-c2c(C#Cc3ccsc3)c3cc(-c4ccc(OC)cc4F)ccc3n2C)c1,20.3,–
CCc1nnc(NC(=O)C2CCN(C(=O)c3ccccc3C)CC2)s1,-0.619,–
Cc1cccc2cc(CN(Cc3nnnn3Cc3ccccc3)C3CCCC3)c(=O)[nH]c12,–,20.6 µM (active)
O=c1[nH]c(N2CCN(Cc3ccc4c(c3)OCO4)CC2)nc2c1CCCC2,8.53,–
CCN1CCN(Cc2nc3c(c(=O)n(C)c(=O)n3C)n2CC(=O)c2ccccc2)CC1,14.6,–
CC(=O)NCC(=O)N1CCCC(C(=O)c2ccc3c4c(cccc24)CC3)C1 (configuration not stated),-5.67,–
Cc1nn(-c2ccccc2)c(C)c1NC(=O)COc1ccc(Cl)cc1Cl,–,20.6 µM (active)
CCc1ccc2[nH]c(=O)c(Cc3ccccc3)c(O)c2c1,-6.81,–
CCCCNc1nc2c(c(=O)[nH]c(=O)n2C)n1CCOc1ccccc1,-13.5,–
CS(=O)(=O)c1ccc2nc(NC(=O)C3CCCCC3)sc2c1,–,3.66 µM (active)
Cc1cc(C)n2nc(C(=O)Nc3cccc(S(=O)(=O)N4CCOCC4)c3)nc2n1,14.6,–
Cc1ccc(-c2c[n+](CC(=O)Nc3ccccc3)c3n2CCC3)cc1,-7.46,–
Cc1cccn2c(CNCC(C)Oc3cccnc3)c(C(=O)N3CCOCC3)nc12 (configuration not stated),17.3,–
COc1ccc(Cl)cc1NC(=O)CN(C)CC(=O)Nc1ccc2c(c1)OCO2,-25.5,–
Brc1ccc2ncnc(NCc3cccnc3)c2c1,–,8.2 µM (active)
CN(CC(=O)NCC(c1ccccc1)N1CCCC1)S(=O)(=O)c1ccc(Cl)cc1 (configuration not stated),8.82,–
CCc1cccc(C)c1N1C(=O)CN(Cc2ccccc2)C1=S,-0.783,–
